# Data published in PubChem BioAssay (NCATS).
# Records with an inconclusive call do not appear. A call without a number means that no potency is given here. Values without a mark were called inactive. Activity calls are given as the source filed them. Calls come from the whole dose curve; as a rule, active = well fitted curve in the direction sought with a large enough effect; inconclusive = small, poorly fitted or top-dose-only effect, or another doubt; inactive = no such curve, though single readings can be large; an effect the other way counts as inactive or inconclusive.
# Key:
# [1] = biological target: Calcium and integrin-binding protein 1 (Homo sapiens) (UniProt Q99828); assay: Primary qHTS for Identification of Calcium Integrin Binding Protein 1 (CIB1) Competitor (AID 1508620)
# Outline: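 Fluorescence polarization competition: GST-tagged CIB1 (1 uM final) preincubated with compound 15 min at room temperature, then FITC-labelled alphaIIb peptide (100 nM final) added. After 15 min at room temperature, polarization read at Ex 480/Em 540.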
# [2] = biological target: Calcium and integrin-binding protein 1 (Homo sapiens) (UniProt Q99828); assay: Confirmatory qHTS for Identification of Calcium Integrin Binding Protein 1 (CIB1) Competitor (AID 1508617); note: nearly all actives have a fitted effect of over 65% in size
# Outline: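 Fluorescence polarization competition: CIB1-GST (1 uM final) in 5 mM HEPES pH 7.4, 125 mM NaCl, 5 mM CaCl2, 0.01% Tween20 preincubated 15 min RT with compound (up to 114 uM), then FITC-alphaIIb peptide (100 nM) added, 15 min RT.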
# Potency is the fitted concentration of half-maximal effect.
# Chain of Calcium and integrin-binding protein 1 (Homo sapiens) (Q99828 whole entry, looked up): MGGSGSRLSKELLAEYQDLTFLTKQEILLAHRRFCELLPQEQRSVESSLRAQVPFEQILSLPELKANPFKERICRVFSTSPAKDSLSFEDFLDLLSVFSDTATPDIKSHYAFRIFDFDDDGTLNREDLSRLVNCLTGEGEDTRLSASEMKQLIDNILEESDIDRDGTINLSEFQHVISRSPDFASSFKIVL
SMILES,Potency [1],Potency [2]
COc1cccc(-c2nc3cc(NC(=O)c4ccc(C)c([N+](=O)[O-])c4)ccc3o2)c1,inactive,
CN(Cc1cccs1)c1ncnc2ccc(-c3ccc4cn(C)nc4c3)cc12,inactive,
CC(Nc1nc(-c2ccccc2C(F)(F)F)nc2ccccc12)c1ccc(-c2cccc(C(F)(F)F)c2)cc1 (stereo not drawn),inactive,
NS(=O)(=O)c1ccc(Nc2nc(-c3ccccc3)cs2)cc1,,50.1 µM (active)
CN(C(=O)c1cccs1)c1cccnc1,50.1 µM (active),31.6 µM (active)
N#Cc1c(-c2ccc(-c3ccccc3)cc2)no[n+]1[O-],inactive,
Cc1ccnc(NC(=S)Nc2cccc(C(F)(F)F)c2)c1,inactive,
CCOC(=O)C1CCN(C(=O)C(C)(C)NC(=O)Nc2ccc(Cl)cc2Cl)CC1,inactive,
O=[S+]([O-])(NCC#CCSc1nnc(-c2cccc3ccccc23)o1)c1ccc(F)cc1,inactive,
N#Cc1ccc(NS(=O)(=O)c2ccc(NC(=O)Cc3ccc(Cl)c(Cl)c3)cc2)cc1,,inactive
O=C1NC(=O)/C(=C/c2cccn2-c2ccc(P(=O)(O)O)cc2)N1,inactive,
COc1cc(NS(=O)(=O)c2ccc(C)cc2)c2ncccc2c1,inactive,
O=C(O)c1ccc(O)c2ncc(-c3n[nH]nc3-c3ccccc3)cc12,inactive,inactive
O=[S+]([O-])(NCc1nccs1)c1ccc(Nc2nc(-c3ccccc3)cs2)cc1,,50.1 µM (active)
O=C(Nc1nc(-c2ccccc2)cs1)c1ccncc1NS(=O)(=O)c1cccc2cccnc12,,35.5 µM (active)
N#Cc1ccc(N[S+](=O)([O-])c2ccc(Nc3nc(-c4ccccc4)cs3)cc2)cc1,,44.7 µM (active)
COc1ccc(-c2nnc3n2N=C(c2ccccc2OC)CS3)c(OC)c1,inactive,
Cc1ccc(CNc2ncnc3ccc(-c4ccc([C@@H](C)O)o4)cc23)o1,inactive,inactive
N#Cc1ccc(C[C@H](C(=O)O)N2C(=O)c3ccc(C(=O)O)cc3C2=O)cc1,inactive,
CC(=O)NC(c1cccs1)c1cc(Br)c2cccnc2c1O (stereo not drawn),inactive,inactive
O=[S+]([O-])(c1cc2ccccc2o1)N1CCN([S+](=O)([O-])c2c(F)cccc2F)CC1,inactive,

SMILES,Potency [1],Potency [2]
CC(C)(C)NS(=O)(=O)c1cccc(Nc2nn3c(=O)c4ccccc4nc3s2)c1,inactive,
O=C1c2ccccc2C(=O)N1c1cncc2ccccc12,inactive,
Cc1ccc(S(=O)(=O)Nc2cc3c(cc2C(=O)Nc2nc(-c4ccccc4)cs2)OCO3)cc1,,inactive
O=S(=O)(Nc1nccs1)c1ccc(Nc2nc(-c3ccccc3)cs2)cc1,50.1 µM (active),50.1 µM (active)
Oc1cccc2cc(-c3ccccc3)cnc12,inactive,
Cc1cc(N[S+](=O)([O-])c2ccc(NC(=O)Cc3cccc(Cl)c3Cl)cc2)no1,inactive,
Cc1cc(-c2nc(Nc3ccc(F)c(F)c3)c3ccccc3n2)ccn1,inactive,
N#Cc1ccc(NS(=O)(=O)c2ccc(NC(=O)Cc3ccc(F)c(Cl)c3)cc2)cc1,,inactive
Fc1ccccc1N1CCN(c2nc(-c3cccs3)nc3ccccc23)CC1,inactive,
Cc1cc(NS(=O)(=O)c2cc3c(cc2F)NC(=O)CC3)ccc1Cl,inactive,
NC(=O)C1CCN(c2ncc(Br)s2)CC1,39.8 µM (active),50.1 µM (active)
Cc1nc(CNc2ncnc3ccc(-c4ccoc4C)cc23)cs1,inactive,
COc1cccc(C2C(C#N)=C(NC(=O)NCc3ccccc3)Oc3ccc4ccccc4c32)c1 (stereo not drawn),inactive,
Cc1cc(-c2ccccc2)n2ncc(C(=O)Nc3ccc(Cl)c(Cl)c3)c2n1,inactive,
Cc1ccc(S(=O)(=O)Nc2ccc(Br)cc2C(=O)Nc2nc(-c3ccccc3)cs2)cc1,,inactive
Cc1ccc2nc3sc(C(=O)NCc4ccco4)cc3cc2c1,inactive,inactive
O=C(Nc1nc(-c2ccccc2)cs1)c1ccccc1-n1cnnn1,inactive,
N#Cc1ccc(-c2ccc(CNc3ccc(N4CCC(C#N)CC4)cc3)o2)cc1,inactive,
Fc1ccc(-c2ccc(Nc3nc(-c4ccncc4)nc4ccccc34)cc2F)c(F)c1,inactive,
CC(C)Oc1ccc(-c2ccc(=O)n(CC(=O)NCCc3ccccc3)n2)cc1,inactive,
